High-throughput results as filed in PubChem.
TrxR1 substrate = qHTS Assay for Substrates of Mammalian Selenoprotein Thioredoxin Reductase 1 (TrxR1): qHTS | Potency, µM (doses to about 114 µM), for the others: at the top dose activity change, negative = substrate turnover | AID 588456, 2011 | 0.01% of 390,000 active | purified TrxR1 substrate turnover, NADPH consumption readout; note: potency is the fitted concentration of half-maximal effect; % is set by controls: 0 for no effect and ±100 for the full control effect; nearly all actives have a fitted effect of over 50% in size
Target sequence (O89049 whole entry, looked up): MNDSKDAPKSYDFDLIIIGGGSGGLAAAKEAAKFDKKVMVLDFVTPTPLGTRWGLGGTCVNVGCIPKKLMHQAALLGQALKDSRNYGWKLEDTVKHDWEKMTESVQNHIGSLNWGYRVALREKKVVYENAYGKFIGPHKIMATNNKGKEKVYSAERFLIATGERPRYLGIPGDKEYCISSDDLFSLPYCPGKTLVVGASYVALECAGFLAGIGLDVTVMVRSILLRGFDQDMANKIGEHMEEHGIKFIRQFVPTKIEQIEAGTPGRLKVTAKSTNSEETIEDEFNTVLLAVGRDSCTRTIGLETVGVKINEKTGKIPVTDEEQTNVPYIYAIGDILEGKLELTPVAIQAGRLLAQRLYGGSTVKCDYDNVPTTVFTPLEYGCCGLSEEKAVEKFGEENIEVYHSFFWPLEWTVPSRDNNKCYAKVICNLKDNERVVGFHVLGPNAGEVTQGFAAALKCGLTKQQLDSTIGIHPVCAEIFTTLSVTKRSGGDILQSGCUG
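Rat TrxR1, dispensed at 90 nM, was prereduced with 400 uM NADPH (final) for 5 min at ~22 deg C, then incubated with compound 15 min before 400 uM selenite. A first-read NADPH fluorescence drop versus no-compound background flagged substrates.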
Apoferritin bind = qHTS Assay for Identification of Novel General Anesthetics; AID 485281, 2010; Ferritin light chain (Equus caballus), P02791; 0.074% of 350,000 active; Potency, µM (doses to about 77.5 µM), for inactives: at the highest dose activity change, negative = displacement, most hits filed as inhibitors; apoferritin/1-aminoanthracene competitive binding, fluorescence; note: potency is the fitted concentration of half-maximal effect; % is set by controls: 0 for no effect and ±100 for the full control effect; nearly all actives have a fitted effect of over 20% in size
Target sequence (P02791 2-175 limits assumed): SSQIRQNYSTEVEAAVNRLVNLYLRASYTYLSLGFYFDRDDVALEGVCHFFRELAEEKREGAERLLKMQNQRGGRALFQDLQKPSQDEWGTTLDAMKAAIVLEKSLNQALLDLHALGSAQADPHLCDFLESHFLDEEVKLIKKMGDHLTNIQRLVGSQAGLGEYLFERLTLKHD
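Apoferritin-based anesthetic binding model; compound displacement of fluorescent 1-AMA measured as endpoint fluorescence after 10 minutes at room temperature, scaled to free-ligand and complex controls.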
ClpP mod = qHTS Assay for Activators of ClpP | Potency, µM (doses to about 57.5 µM), inactives show at the highest dose activity change, negative = active | 1.9% of 340,000 active | purified B. subtilis ClpP, FRET peptide cleavage, 20 min; active = well fitted falling curve with a large enough effect; inconclusive = small, poorly fitted or top-dose-only effect; inactive = no such curve, though single readings can be large or run the other way; note: potency is the fitted concentration of half-maximal effect; the source files actives as falling curves though it sought activators and does not explain the sign; nearly all actives have a fitted effect of over 65% in size
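FRET quenching reversal measured ClpP activation: 10 microg/mL B. subtilis ClpP at pH 8 with the FRET-FV decapeptide, read at 430 nm after 320 nm excitation. The 20-min minus 0-min signal was scaled between DMSO/no-enzyme wells and ADEP (5.8 microM final).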
TrxR1 inh = qHTS Assay for Inhibitors of Mammalian Selenoprotein Thioredoxin Reductase 1 (TrxR1): qHTS. Potency, µM (titrated, usually from 114 µM), for the others: top-dose activity change, negative = inhibition, usual class: inhibitors. 1% of 390,000 active. recombinant rTrxR1, NADPH fluorescence consumption, selenite substrate. AID 588453, 2011. Thioredoxin reductase 1, cytoplasmic (Rattus norvegicus), O89049; note: potency is the fitted concentration of half-maximal effect; % is set by controls: 0 for no effect and ±100 for the full control effect; nearly all actives have a fitted effect of over 65% in size
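Rat TrxR1 (90 nM in the dispensed reagent) was pre-reduced with 400 uM NADPH for 5 min at room temperature, then incubated with compound for 15 min. After 400 uM selenite was added, NADPH fluorescence (Ex 340/Em 450 nm) was followed for 8 min.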
miR-21 reporter = qHTS Assay for Modulators of miRNAs and/orActivators of miR-21; HeLa miR-21 FLuc reporter, luciferase, 48 h; Potency, µM (doses to about 38.3 µM), inactives show at the highest dose activity change, positive = activation, actives largely listed as activators; 340,000 tested, under 10 active; AID 2288, 2010;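 note: % of control where 0% means no effect; miR-21 action dims this reporter so a rising signal means less miR-21 action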
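HeLa cells stably expressing CMV-driven firefly luciferase with a downstream miR-21 binding sequence, endogenously expressing miR-21, were treated with titrations (up to about 40uM final) for 48 hours at 37 degree Celsius. Luciferase luminescence was read after lysis.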
The depositor's hits bear a star; ? = inconclusive; . = no result given; [ ] = another dose, or the depositor's remark. An excerpt weighted towards active compounds, which were near 2.5% of everything screened. Unless noted, calls come from the whole dose curve; as a rule, active = well fitted curve in the direction sought with a large enough effect; inconclusive = small, poorly fitted or top-dose-only effect, or another doubt; inactive = no such curve, though single readings can be large; an effect the other way counts as inactive or inconclusive.

SMILES | TrxR1 substrate | Apoferritin bind | ClpP mod | TrxR1 inh | miR-21 reporter
N#Cc1c(N)n(CCNC(=O)c2ccc(Cl)cc2)c2nc3ccccc3nc12 | 48% | 180% | 3.2µM* | 21% | -3%
Cc1ccccc1CS(=O)(=O)c1ncc(Cl)c(C(=O)Nc2ccc(F)cc2)n1 | -3% | -6% | 0% | 0% | ?
Cc1cc(NC(=O)c2cc(-c3ccc(C)c(C)c3)nc3ccccc23)no1 | 15% | -18% | 13µM* | 3% | -3%
COc1ccc(-c2cc(C(F)(F)F)n3nc(C(=O)NCc4ccco4)cc3n2)cc1 | 57% | 50% | 16µM* | 53% | -9%
CC(C)(C)c1ccc(-n2nc(C#N)c(Cl)cc2=O)cc1 | 4%[57.1 µM] | ? | . | 16µM* | ?
Cn1c(NCCCO)nc2c(c1=O)C1(CCCCC1)Cc1ccccc1-2 | 142%[57.1 µM] | -18% | 28µM* | 5%[57.1 µM] | -2%
O=C(Nc1cccc(Cl)c1)OCc1cnc(Cl)s1 | 16%[57.1 µM] | 10µM* | 0% | 23%[57.1 µM] | -31%
COc1ccc(S(=O)(=O)CCC(=O)NCc2ccc(C)o2)cc1 | -1%[57.1 µM] | -5% | -2% | 20µM* | 1%
Cc1ccc2c(C)c(C(=O)N(Cc3ccc(N(C)C)cc3)Cc3ccco3)oc2c1C | -5% | -4% | -18% | 10% | -2%
COc1cc(NC(C)=O)c2ncccc2c1[N+](=O)[O-] | -6% | 8% | 22µM* | 5% | 0%
COc1ccc(NC(=O)Cn2c(=O)nc(-c3ccccc3)c3ccccc32)cc1OC | -8%[57.1 µM] | 11% | -9% | -1%[57.1 µM] | 3%
O=C(c1ccc(Cl)cc1)C(CN1CCCCC1)c1ccccc1 (stereo not drawn) | 4% | -14% | . | 25µM* | ?
CCC(=O)N1CCc2cc(CNC(=O)Cc3ccc(F)cc3)ccc21 | -8%[57.1 µM] | -8% | -1% | -3%[57.1 µM] | -24%
CC(C)(C)OC(=O)N1CCC(c2c(C(=O)NCc3ccccn3)cnn2-c2ccccc2)CC1 | -3% | -3% | -1% | 17% | 3%
CN(Cc1ccccc1)C(=O)c1c[nH]c2ccc(S(=O)(=O)Nc3ccccc3F)cc2c1=O | -2% | 7% | -22% | 1% | 1%
COc1ccc(-c2nc(C#N)c(NCCc3ccccc3)o2)cc1OC | 23%[57.1 µM] | -6% | 6.3µM* | 10%[57.1 µM] | -63%
O=C(Cn1sc2ccccc2c1=O)NC12CC3CC(CC(C3)C1)C2 | -14% | 16µM* | -19% | 1% | 17%
CCN(CC)/[N+]([O-])=N/Oc1cc(O/N=[N+](\[O-])N(C)C)c([N+](=O)[O-])cc1[N+](=O)[O-] | -10% | -15% | . | 11µM* | .
Cn1cc(S(=O)(=O)N2CCCCCC2)cc1C(=O)N1CCN(c2cccc(C(F)(F)F)c2)CC1 | -1%[57.1 µM] | -16% | -3% | 11%[57.1 µM] | 15%
COc1ccc(NC(=O)CSc2nn3c(=O)c(C)nnc3s2)cc1 | -2% | -4% | 1% | -3% | -3%
Cc1cccc(CC(=O)Nc2cccc(-c3nc4cccnc4s3)c2)c1 | 5% | 16% | 20µM* | 18% | -6%
CC(=O)c1ccc(OCc2cc(C(=O)N3CCOCC3)no2)cc1 | 8% | -5% | 2% | 8% | -60%
N#C/C(=C\c1ccc(N2CCOCC2)o1)c1nc2ccccc2[nH]1 | 6%[57.1 µM] | 70% | 3% | ? | -26%
CC1CCCCC1NC(=O)COC(=O)COc1ccccc1Cl (stereo not drawn) | -14%[57.1 µM] | ? | 1% | 10%[57.1 µM] | -2%
CCOc1ccc(NC(=O)CSc2nnc(CC)c(CC)n2)cc1 | 8%[57.1 µM] | -3% | 0% | 20%[57.1 µM] | -3%
SMILES | TrxR1 substrate | Apoferritin bind | ClpP mod | TrxR1 inh | miR-21 reporter
CCCOc1ccccc1-c1nc(SCC(=O)c2ccccc2)n[nH]1 | -11% | -7% | 0% | -8% | ?
Cc1ccc(CNC(=O)CCc2c(C)c3cc4c(C)coc4cc3oc2=O)cc1 | 22% | -5% | 4% | 28% | -14%
COc1ccc(-n2c(SCC(=O)Nc3ccc(Br)cc3)nc(O)cc2=O)cc1 | 0%[57.1 µM] | -3% | 25µM* | -12%[57.1 µM] | 9%
CCOC(=O)c1c(Nc2ccc(C)c(C)c2)nnc(-c2ccccc2)c1-c1ccccc1 | 3% | -5% | 1% | 34% | 24%
Cc1c(OCc2ccc(C(=O)O)o2)ccc2c3c(c(=O)oc12)CCC3 | 159% | -5% | 3.2µM* | -1% | -18%
COc1ccc(-c2nc(-c3ccncc3)no2)cc1 | 1% | 1% | -3% | 8% | -64%
CCCCN(CCCC)CCNC(=O)Cn1nc(CC)n2c(cc3sc(C)cc32)c1=O | -3% | -9% | -1% | -8% | 6%
Cc1ccc2oc(=O)c3cnn(CC(=O)N4CCN(c5cccc(C(F)(F)F)c5)CC4)c3c2c1 | -5% | -6% | 22% | 3% | 0%
CC1=C(C#N)c2nc(N)c(C#N)c(C)c2/C1=C\c1ccc(OCC(=O)O)c(Cl)c1 | 10% | 0% | . | 50µM* | -3%
O=C(Cn1nc(-c2ccc(Cl)cc2)ccc1=O)NCCCN1CCN(Cc2ccccc2)CC1 | -5% | -2% | 32µM* | -7% | 3%
O=C(NCc1ccc2c(c1)OCO2)c1ccc(N2C(=O)C3CCCCC3C2=O)cc1 (stereo not drawn) | -4% | 8.9µM* | -2% | 1%[57.1 µM] | 1%
Cc1cccc(Nc2nnc(SCC3CCCCO3)s2)c1C (stereo not drawn) | -6% | ? | 10µM* | -7% | -44%
COCCn1c(=N)c(C(=O)NCCc2ccccc2)cc2c(=O)n3cccc(C)c3nc21 | 184% | . | 1.4µM* | -5% | .
CC1CCCCC1NC(=O)COC(=O)COc1ccccc1F (stereo not drawn) | 7%[57.1 µM] | . | 28µM* | 15%[57.1 µM] | .
Cc1ccc(S(=O)(=O)N2CCCC2C(=O)OCc2ccccc2)cc1 (stereo not drawn) | -5% | -15% | -1% | 12% | -3%
CC(OC(=O)CCN=C1NS(=O)(=O)c2ccccc21)C(=O)Nc1ccc(F)c(F)c1F (stereo not drawn) | 2% | . | 32µM* | 16% | .
Cc1ccc(C)c2[nH]c(=O)c(C(c3nnnn3C(C)(C)C)N3CC=C(c4ccc(F)cc4)CC3)cc12 (stereo not drawn) | 11%[0.457 µM] | -11% | -21% | 71µM* | -5%
Cc1c(Cl)cccc1NC(=O)c1oc2ccc(S(=O)(=O)N3CCCCCC3)cc2c1C | -6%[57.1 µM] | -1% | 18% | 9%[57.1 µM] | 0%
Cc1ccc(OCC(=O)Nc2ccc(O)c(C(=O)O)c2)cc1C | 132% | -5% | 22µM* | 34% | 1%
COc1ccccc1C(=O)Nc1cccc(OCc2cc(=O)n3c(C)csc3n2)c1 | 8% | 46% | ? | 28% | -1%
